Test results: PubChem BioAssay (NCI)
Compounds without any hit were thinned out: in the full panel of roughly 83,000, 20% have a hit.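 Plates (96-well) were seeded with cells, treated with compound at one concentration, and incubated for 48 hours before percent growth was determined.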 Unmarked numbers belong to inactive results. Active and inactive are the calls of the source. The calls were made as follows: active = growth percent below 10; inactive = the rest.

Each compound was assayed on SK-MEL-28 melanoma (assay: NCI-60 one-dose screen, 48 h (100 = growth as untreated, 0 = no growth, -100 = all killed)). Details: 10 µM unless noted.
`C=C1C(=O)O[C@H]2[C@H]1CC/C(COC(=O)NCCc1cccc(OC)c1)=C\CC[C@@]1(C)O[C@@H]21` showed a growth of 46.7%.
Work on `COc1ccccc1OCC(=O)Nc1sc2c(c1C(N)=O)CCC2` yielded a growth of 101%.
`CCc1c(C(=O)Nc2ccc3ccccc3c2)[nH]c(C)c1C(C)=O` was tested, and the growth was 97.8%.
In the case of `CCC(=O)Oc1ccc2c(c1)CC[C@@H]1[C@@H]2CC[C@]2(C)C[C@H](OC(=O)CC)C[C@@H]12`, the growth is reported as 73.7%.
For `COC(=O)CCCCN=Cc1c(O)c(O)c(C(C)C)c2cc(C)c(-c3c(C)cc4c(C(C)C)c(O)c(O)c(C=NCCCCC(=O)OC)c4c3O)c(O)c12`, the growth was 31.1%.
Work on `COc1ccc2c(c1)C(C)Cc1c(N(C)C)ncnc1N2C` (centres undefined) yielded a growth of 59.3%.
For `Cc1ccc(S(=O)(=O)OCC(=O)Nc2ccc(C(=O)O)c(O)c2)cc1`, the growth was 98.6%.
With `O=C(O)c1ccc(-n2cc(CNc3ccc(C(F)(F)F)cc3)c(-c3ccccc3)n2)cc1` the growth was 95.2%.
In the case of `Cc1cc(C(=O)CSc2nc3ccccc3c(=O)[nH]2)c(C)n1C`, the growth is reported as 121%.
In the case of `CC/C=C\C[C@H](O)C/C=C1/C(=O)C(Cl)=C[C@@H]1C/C=C\CCCC(=O)OC`, the growth is reported as -2.03% (active).
Compound `CCSc1nnc(Nc2ccc(C(C)C)cc2)s1` has a growth of 110%.
With `Cc1ccc2nc(-c3c(N)n[nH]c3CCCO)[nH]c(=O)c2c1` the growth was 115%.
Work on `COc1cc(C(=O)N2CCN(C(=O)c3ccco3)CC2)c(N)cc1OCc1ccccc1` yielded a growth of 114%.
Compound `O=C(Nc1cccc(Cl)c1)c1cc([N+](=O)[O-])ccc1O` has a growth of 28.6%.
`O=C(CNC(=O)c1cccc2ccccc12)Nc1ccccc1Oc1ccccc1` showed a growth of 57.8%.
`Nc1cccc2c1CN(C1CCC(=O)NC1=O)C2=O` (centres undefined) was tested, and the growth was 111%.
`Nc1ccc(S(=O)(=O)c2ccc(Cl)cc2)cc1` gave a growth of 102%.
With `CNC(=O)c1cc(Oc2ccc3c(c2)sc2nc(-c4ccc(Cl)cc4)cn23)ccn1` the growth was 104%.
In the case of `Cc1cc(C)c2c(=O)[nH]c(SCC(=O)Nc3cccc(S(=O)(=O)N(C)C)c3)nc2n1`, the growth is reported as 126%.
With `CSc1ccccc1C#C/C=C\C#Cc1ccccc1N1CCCC1=O` the growth was 50.1%.
With `O=S(=O)(NCCCNc1cc(-c2cn(-c3ccccc3)nc2-c2cccc(O)c2)ccn1)c1ccc(Cl)cc1` the growth was -27.5% (active).
With `CC(=O)Oc1cccc(OC(C)=O)c1OC(C)=O` the growth was 104%.
`C=C1C(=O)O[C@H]2[C@H]1CC/C(COC(=O)NCCc1ccc(Br)cc1)=C\CC[C@@]1(C)O[C@@H]21` showed a growth of 30.6%.
With `O=S=Nc1ccc([N+](=O)[O-])cc1` the growth was 107%.
In the case of `COc1ccc(N=C2NN=C(c3ccc(F)cc3)CS2)cc1OC`, the growth is reported as 114%.
Compound `NC(C(=O)O)C(O)c1ccc(OCc2ccccc2)c(OCc2ccccc2)c1` (centres undefined) has a growth of 110%.
In the case of `CC/C=C\C[C@H]1C/C=C2/C(=O)C(Cl)=C[C@@H]2C/C=C\CCCC(=O)O1`, the growth is reported as -43% (active).
For `Cc1sc2nc(CSc3nnc(-c4ccco4)o3)[nH]c(=O)c2c1C`, the growth was 110%.
In the case of `O=S(=O)(NCCCNc1cc(-c2cn(-c3ccccc3)nc2-c2cccc(O)c2)ccn1)c1cccc2ccccc12`, the growth is reported as 4.71% (active).
With `CN(C)c1nc(N)c(N=O)c(N)n1` the growth was 114%.
With `O=C1NC(Cc2c[nH]c3ccccc23)C(=O)N1Cc1ccc(Cl)cc1` (centres undefined) the growth was 109%.
Compound `COC(=O)c1ccc(C)cc1` has a growth of 113%.
`COC(=O)CCCCCN=Cc1c(O)c(O)c(C(C)C)c2cc(C)c(-c3c(C)cc4c(C(C)C)c(O)c(O)c(C=NCCCCCC(=O)OC)c4c3O)c(O)c12` was tested, and the growth was 33%.
With `O=S(=O)(NCCCNc1nccc(-c2c(-c3ccc(F)c(O)c3)nc3sccn23)n1)c1ccc(Cl)cc1` the growth was 23.3%.
For `COc1ncc(-c2ccc3ncnc(Nc4cccc(Cl)c4)c3c2)cc1N(S(C)(=O)=O)S(C)(=O)=O`, the growth was 72.8%.
With `CC(Br)C(O)c1cc2c(cc1Br)OCO2` (centres undefined) the growth was 108%.
In the case of `O=S(=O)(NCCCNc1cc(-c2cn(-c3ccccc3)nc2-c2cccc(O)c2)ccn1)c1ccc(Br)cc1`, the growth is reported as -36.2% (active).
`COc1ccc2c(c1)NC(=O)CN2c1nc(C)nc2ccccc12` showed a growth of 59%.
With `NC(=O)c1c(NC(=O)c2ccc3c(c2)OCO3)sc2c1CCC(=O)C2` the growth was -38.7% (active).
